TRHR PAM: allosteric enhancers of human TRH receptor | enhancement, % at 2 µM | TRHR cells, fluo-8 calcium fluorescence, EC20 TRH enhancement | 360,000 tested, 0.66% active | P34981; in the data active means enhancement above about 30%
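TRHR-expressing cells loaded with fluo-8 calcium dye were read kinetically (ex 480/em 530) during compound addition, then stimulated with an EC20 of TRH (10 nM final). Enhancement of the Gq-mediated intracellular calcium response was scored.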
D1 potentiator: potentiators of human D1 dopamine receptor. P21728. HEK293 TREx D1 cells, calcium flux, dopamine EC20 potentiation. potentiation, % at 10 µM. 360,000 tested, 0.036% active; in the data active means potentiation above about 30%
Target sequence (P21728 whole entry, looked up): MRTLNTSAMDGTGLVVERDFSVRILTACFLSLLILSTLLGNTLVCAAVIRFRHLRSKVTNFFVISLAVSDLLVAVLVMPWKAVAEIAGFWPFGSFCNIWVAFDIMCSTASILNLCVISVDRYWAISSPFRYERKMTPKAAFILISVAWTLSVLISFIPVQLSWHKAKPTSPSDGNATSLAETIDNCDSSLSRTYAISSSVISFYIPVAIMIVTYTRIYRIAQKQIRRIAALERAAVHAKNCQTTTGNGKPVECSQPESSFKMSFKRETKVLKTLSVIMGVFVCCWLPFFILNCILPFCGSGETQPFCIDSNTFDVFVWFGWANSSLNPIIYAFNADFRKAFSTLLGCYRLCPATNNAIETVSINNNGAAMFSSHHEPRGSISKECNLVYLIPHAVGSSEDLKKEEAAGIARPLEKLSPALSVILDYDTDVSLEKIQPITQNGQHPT
TRHR ag: agonists of human TRH receptor. TRHR cells, calcium flux fluo-8, FDSS agonist mode. activation, % at 2 µM. 360,000 tested, 0.18% active. P34981
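TRHR-expressing cells, plated overnight in medium with 10% serum, were loaded with fluo-8 calcium dye at room temperature. After a 10 s baseline, library compound was pin-added and calcium release was recorded kinetically (ex 480/em 530) as agonist response.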
D1 ag: human D1 receptor agonism; P21728; HEK293 T-REx D1 cells, calcium flux, agonist mode; activation, % at 2 µM; 360,000 tested, 1% active; AID 504660
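Agonism was scored from calcium flux recorded over 180 s (1 read/s) after pintool compound addition, following a 10-cycle baseline. Cells were inducible force-coupled HEK293 TREx D1, plated overnight at 30 C and loaded with no-wash calcium dye.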
D1 antag: human D1 dopamine receptor antagonism; P21728; HEK293 TREx D1 cells, calcium flux, dopamine EC80; stronger effect = lower value; activity change, negative = inhibition, % at 10 µM; 360,000 tested, 3.2% active; AID 504652; in the data active means activity change below about -30%
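Using tetracycline-induced force-coupled D1 Hek293 cells and a calcium dye, signals were followed for 180 s after compound, then for 180 s after EC80 dopamine, to detect inhibitors.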
Numbers stand for hits; ! = repeats disagree. Sampled rows, rich in hits. Any-hit rate of the full collection: about 4.6%. Unless noted, no stated cut-off is given here; in the data, active means activation above about 30%; inactive means the rest.

Results for O=C(NCc1ccccc1Cl)c1ccc(NC(=O)c2nsc3ccccc23)cc1 ?
TRHR PAM: inactive; D1 potentiator: inactive; TRHR ag: inactive; D1 ag: inactive; D1 antag: inactive

What do the screens show for `Cc1nc2ccc(S(=O)(=O)Nc3ccc(-c4nc5cccnc5s4)cc3)cc2s1`?
TRHR PAM: inactive; D1 potentiator: inactive; TRHR ag: inactive; D1 ag: inactive; D1 antag: -54

How did N#C/C(=C\c1ccc(-c2ccc(F)cc2)o1)C(=O)Nc1nc(-c2cccs2)cs1 do in these assays?
TRHR PAM: inactive; D1 potentiator: inactive; TRHR ag: inactive; D1 ag: inactive; D1 antag: inactive

What do the screens show for `CCc1cc2c(s1)c1cnn(Cc3ccccc3F)c(=O)c1n2C`?
TRHR PAM: inactive; D1 potentiator: inactive; TRHR ag: inactive; D1 ag: inactive; D1 antag: inactive

What do the screens show for `Cn1c(=O)oc2cc(S(=O)(=O)Nc3ccccc3O)ccc21`?
TRHR PAM: inactive; D1 potentiator: inactive; TRHR ag: inactive; D1 ag: inactive; D1 antag: -40!

How did O=C(COC(=O)c1ccc(S(=O)(=O)NCc2ccco2)cc1)c1ccccc1 do in these assays?
TRHR PAM: inactive; D1 potentiator: inactive; TRHR ag: inactive; D1 ag: inactive; D1 antag: inactive

Results for Cc1ccc(-n2c(=O)c3sc4ccccc4c3n(C)c2=O)cc1F ?
TRHR PAM: inactive; D1 potentiator: inactive; TRHR ag: inactive; D1 ag: inactive; D1 antag: inactive

Results for Cc1ccc(NC(=O)CCc2nnc3n(CC(C)C)c(=O)c4ccccc4n23)cc1C ?
TRHR PAM: inactive; D1 potentiator: inactive; TRHR ag: inactive; D1 ag: inactive; D1 antag: inactive

How did O=C(Nc1ccc(F)cc1)c1nc(S(=O)(=O)Cc2ccccc2)ncc1Cl do in these assays?
TRHR PAM: inactive; D1 potentiator: inactive; TRHR ag: inactive; D1 ag: inactive; D1 antag: -51

Results for NC(=O)c1ccc(NC(=O)CNCc2ccccc2Cl)cc1 ?
TRHR PAM: inactive; D1 potentiator: inactive; TRHR ag: inactive; D1 ag: inactive; D1 antag: inactive

Results for CC1Cc2cc(S(=O)(=O)NCCc3ccccc3)ccc2N1C(=O)C1CC1 (stereo not drawn) ?
TRHR PAM: inactive; D1 potentiator: inactive; TRHR ag: inactive; D1 ag: inactive; D1 antag: inactive

Results for FC(F)Oc1cccc(NC(=S)N2CCN(c3ccccn3)CC2)c1 ?
TRHR PAM: inactive; D1 potentiator: inactive; TRHR ag: inactive; D1 ag: inactive; D1 antag: -71.3

How did Cc1ccc(NC(=O)Cn2nc(C)c3nn(-c4ccc(Cl)cc4)c(C)c3c2=O)cc1F do in these assays?
TRHR PAM: inactive; D1 potentiator: inactive; TRHR ag: inactive; D1 ag: inactive; D1 antag: inactive

Results for COc1cc2c(cc1OC)C1O[C@](CCCCN3C(=O)c4ccccc4C3=O)(C2)OC2=C1C(=O)c1ccccc1C2=O ?
TRHR PAM: inactive; D1 potentiator: inactive; TRHR ag: inactive; D1 ag: inactive; D1 antag: inactive

What do the screens show for `CCSC1=N/C(=C\c2ccccc2)C(=O)N1c1ccc(OC)cc1`?
TRHR PAM: inactive; D1 potentiator: inactive; TRHR ag: inactive; D1 ag: inactive; D1 antag: inactive

What do the screens show for `Cc1cccc(OCCNc2ccc(C(F)(F)F)cc2[N+](=O)[O-])c1`?
TRHR PAM: inactive; D1 potentiator: inactive; TRHR ag: inactive; D1 ag: inactive; D1 antag: inactive

How did Cc1cccn2c(=O)cc(COc3cccc(NC(=O)COc4ccccc4)c3)nc12 do in these assays?
TRHR PAM: inactive; D1 potentiator: inactive; TRHR ag: inactive; D1 ag: inactive; D1 antag: inactive

Results for COc1cc(NC(=O)CCNS(=O)(=O)c2ccc3c(c2)CCN3C(=O)C2CC2)cc(OC)c1 ?
TRHR PAM: 46; D1 potentiator: inactive; TRHR ag: inactive; D1 ag: inactive; D1 antag: inactive

How did O=C1CC(N2CCN(c3ccc(O)cc3)CC2)C(=O)N1Cc1cccs1 (stereo not drawn) do in these assays?
TRHR PAM: inactive; D1 potentiator: inactive; TRHR ag: inactive; D1 ag: inactive; D1 antag: inactive

Results for Cc1ccccc1NC(=O)N1C2CCC1CC(O)(c1cccnc1)C2 (stereo not drawn) ?
TRHR PAM: inactive; D1 potentiator: inactive; TRHR ag: inactive; D1 ag: inactive; D1 antag: -33.6

Results for CCN(CC)c1cccc(OC2=NS(=O)(=O)c3ccccc32)c1 ?
TRHR PAM: 37; D1 potentiator: inactive; TRHR ag: inactive; D1 ag: inactive; D1 antag: inactive

How did CCOc1ccc(-n2c(C)c(C(=O)OC)c3cc(O)ccc32)cc1 do in these assays?
TRHR PAM: inactive; D1 potentiator: inactive; TRHR ag: inactive; D1 ag: inactive; D1 antag: inactive

How did Cc1cc(NC(=O)CSc2nnc(-c3ccccc3Cl)o2)no1 do in these assays?
TRHR PAM: 34.3; D1 potentiator: inactive; TRHR ag: inactive; D1 ag: inactive; D1 antag: inactive

What do the screens show for `O=C(CSc1ccccc1)Nc1cccc(S(=O)(=O)N2CCCC2)c1`?
TRHR PAM: inactive; D1 potentiator: inactive; TRHR ag: inactive; D1 ag: inactive; D1 antag: -32

What do the screens show for `COc1ccc(C(=O)N2CCC(C(=O)Nc3ccc(Cl)cc3)CC2)cc1`?
TRHR PAM: inactive; D1 potentiator: inactive; TRHR ag: inactive; D1 ag: inactive; D1 antag: -42

Results for Cc1ccc(NC(=O)COC(=O)Cc2c[nH]c3ccccc23)cc1F ?
TRHR PAM: inactive; D1 potentiator: inactive; TRHR ag: inactive; D1 ag: inactive; D1 antag: inactive

How did Cc1ccc(C2NC(=O)c3ccccc3N2)s1 (stereo not drawn) do in these assays?
TRHR PAM: 35; D1 potentiator: inactive; TRHR ag: inactive; D1 ag: inactive; D1 antag: inactive

Results for O=C1C(=O)c2c(C(=O)c3ccccc3)coc2-c2ccccc21 ?
TRHR PAM: inactive; D1 potentiator: inactive; TRHR ag: inactive; D1 ag: inactive; D1 antag: -57

How did O=C(CCN1C(=O)c2cccc3cccc(c23)C1=O)N1CCN(Cc2ccc3c(c2)OCO3)CC1 do in these assays?
TRHR PAM: inactive; D1 potentiator: inactive; TRHR ag: inactive; D1 ag: inactive; D1 antag: -30.3

How did O=C(O)c1ccc(NS(=O)(=O)c2ccc3c(c2)C2C=CCC2C(c2ccccc2F)N3)cc1 (stereo not drawn) do in these assays?
TRHR PAM: inactive; D1 potentiator: inactive; TRHR ag: inactive; D1 ag: inactive; D1 antag: -35

How did Cc1ccc(-n2nnc(-c3nsc(NC(=O)c4ccc(C)c(C)c4)n3)c2C)cc1 do in these assays?
TRHR PAM: inactive; D1 potentiator: inactive; TRHR ag: inactive; D1 ag: inactive; D1 antag: inactive

How did Clc1ccc(Cl)c(OCCCCNCc2ccccc2)c1 do in these assays?
TRHR PAM: inactive; D1 potentiator: inactive; TRHR ag: inactive; D1 ag: 81; D1 antag: -58

Assay outcomes from PubChem.
